In PubChem BioAssay (Tox21):
Records with an inconclusive call do not appear. Activity calls are given as the source filed them. Unless noted, the call rests on the fitted dose curve; in most records, active means well fitted curve in the direction sought with a large enough effect in the repeat runs; inconclusive means weak or mixed curves; inactive means no such curve, though single readings can be large; an effect the other way counts as inactive or inconclusive.

Columns and labels:
[1] = A CellTox Green Cytotoxicity Assay to monitor cytotoxicity in HepG2 cells - 8 hour (AID 1224890); further: nearly all actives have a fitted effect of over 45% in size
Outline: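 Nonlytic assay: viable cells exclude the dye, so fluorescence scales with cell death. HepG2 at 600 cells/well, compounds added after 5 h, signal read across 40 h.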

[2] = qHTS assay to identify small molecule antagonists of the estrogen receptor alpha (ER-alpha) signaling pathway using the BG1 cell line in the presence of 0.1 nM 17-beta-estradiol - cell viability counter screen (AID 1259241); further: nearly all actives have a fitted effect of over 40% in size
Outline: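 Cytotoxicity counter-screen: live-cell protease activity measured by fluorescence (30 min reagent step) in the same wells. Cells were VM7Luc4E2 with endogenous ER-alpha and ERE-driven luciferase, treated 22 hr at 37C alongside 0.1 nM 17beta-estradiol final.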

[3] = qHTS assay to identify small molecule antagonists of the androgen receptor (AR) signaling pathway using the MDA cell line in the presence of 0.5 nM R1881 - cell viability counter screen (AID 1259242); further: nearly all actives have a fitted effect of over 45% in size
Outline: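 R1881 at 0.5 nM final stimulated MDA-kb2 cells during 16 hr compound treatment at 37C. Cytotoxicity read: CellTiter-Fluor fluorescence after 30 min.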

[4] = biological target: Estrogen receptor (Homo sapiens) (UniProt P03372); assay: qHTS assay to identify small molecule antagonists of the estrogen receptor alpha (ER-alpha) signaling pathway using the BG1 cell line in the presence of 0.1 nM 17-beta-estradiol (AID 1259244); further: nearly all actives have a fitted effect of over 50% in size
Outline: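 VM7Luc4E2; 4xERE-luciferase; 0.1 nM E2 final; 22 h co-incubation, 37C; ONE-Glo luminescence after 30 min at room temperature.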

[5] = qHTS assay to identify small molecule HDAC inhibitors (AID 1259364);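 further: wild-type HCT-116 cells with endogenous class I/II HDAC activity; top concentration of the series differs between compounds; nearly all actives have a fitted effect of over 45% in size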
Outline: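 Relative class I and II HDAC activity is taken from the luminogenic signal in HCT-116 cells, with compound exposure 2 hr and reagent development 30 min at room temperature.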

[6] = qHTS assay to identify small molecule HDAC inhibitors - cell viability counter screen (AID 1259365); further: series mostly up to about 92 µM; nearly all actives have a fitted effect of over 50% in size
Outline: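 CellTiter-Glo luminescence (30 min, room temperature) reported viability after a 2 h compound exposure at 37 C. Cells: wild-type HCT-116, 1,500 per well, seeded the night before.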

[7] = qHTS assay to identify small molecule agonists of the sonic hedgehog signaling (Shh) pathway - cell viability counter screen (AID 1259366); further: nearly all actives have a fitted effect of over 50% in size
Outline: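 Cytotoxicity counter screen: CellTiter-Fluor reagent added after 23 h compound exposure, then 1 h at 37C and fluorescence read. Cells were 3T3 Gli1-Luc, seeded 2,000 per well and dosed 4 h post-plating.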

[8] = qHTS assay to identify small molecule antagonists of the sonic hedgehog signaling (Shh) pathway - cell viability counter screen (AID 1259367); further: nearly all actives have a fitted effect of over 55% in size
Outline: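 Using CellTiter-Fluor, viability of Gli1-Luc reporter 3T3 cells is read by fluorescence in the wells used for the Shh luciferase assay. Treatment lasts 23 hr with conditioned medium, then reagent 1 hr at 37C.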

[9] = qHTS assay to identify small molecule agonists of the sonic hedgehog signaling (Shh) pathway (AID 1259368; calls by dose curve;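 further: NIH/3T3-derived 3T3Gli1-Luc cells carrying a stable Gli1-driven firefly luciferase reporter; series mostly up to about 92 µM; nearly all actives have a fitted effect of over 15% in size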)
Outline: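 Mouse fibroblast (NIH/3T3) reporter cells with stably integrated Gli1-Luc were treated 24 hr with compound; firefly luciferase luminescence served as the read-out.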

[10] = qHTS assay to identify small molecule antagonists of the sonic hedgehog signaling (Shh) pathway (AID 1259369; calls by dose curve; further: nearly all actives have a fitted effect of over 45% in size)
Outline: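 Conditioned medium drives Shh signalling in 3T3Gli1-Luc cells; compounds in DMSO co-applied, 24hr at 37 C, then luciferase luminescence.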

[11] = biological target: Estrogen receptor beta (Homo sapiens) (UniProt Q92731); assay: qHTS assay to identify small molecule agonists of the estrogen receptor beta (ER-beta) signaling pathway (AID 1259377; active means well fitted activation curve with a large enough effect in the signal ratio in the repeat runs, not every such curve was filed as active; the % refers to the signal ratio)
Outline: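 Ratiometric beta-lactamase FRET read-out came after 2 h substrate loading at room temperature. It followed 16 h compound treatment at 37C of GripTite HEK293T cells carrying a UAS-bla reporter, plated in 2% charcoal-stripped FBS medium.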

[12] = biological target: Estrogen receptor beta (Homo sapiens) (UniProt Q92731); assay: qHTS assay to identify small molecule antagonists of the estrogen receptor beta (ER-beta) signaling pathway (AID 1259378; active means well fitted inhibition curve with a large enough effect in the signal ratio in the repeat runs, not every such curve was filed as active; the % refers to the signal ratio)
Outline: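 Antagonist mode: compounds added to beta-lactamase reporter HEK293T ER-beta-UAS cells stimulated with E2 (1nM final), 16 hr at 37C. LiveBLAzer B/G FRET substrate, 2 hours room temperature, fluorescence read-out.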

[13] = qHTS assay to identify small molecule agonists of the androgen receptor (AR) signaling pathway in the presence of an antagonist - cell viability counter screen (AID 1259379);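 further: MDA-kb2 human breast cancer cells carrying an MMTV luciferase reporter; series mostly up to about 92 µM; nearly all actives have a fitted effect of over 25% in size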
Outline: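 A CellTiter-Fluor read-out measured viability of MDA-kb2 reporter cells (MMTV promoter with AR and GR response elements). Treatment: nilutamide 3.0uM final with compounds at 15 concentrations, 16 hr, 37C, 0% CO2.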

[14] = qHTS assay to identify small molecule agonists of the estrogen receptor beta (ER-beta) signaling pathway - cell viability counter screen (AID 1259380); further: nearly all actives have a fitted effect of over 30% in size
Outline: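 Cells used were ER-beta-UAS-bla HEK293T in medium with 2% charcoal-stripped FBS. They were treated for 16 hr at 37C. Viability came from CellTiter-Glo luminescence.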

[15] = qHTS assay to identify small molecule antagonists of the estrogen receptor beta (ER-beta) signaling pathway - cell viability counter screen (AID 1259382); further: series mostly up to about 92 µM; nearly all actives have a fitted effect of over 55% in size
Outline: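 Agonist-stimulated (1nM E2) ER-beta-UAS-bla HEK293T cells are incubated with library compounds for 16 hr at 37C. Cell viability is then assessed in the reporter-assay wells by adding CellTiter-Glo and reading luminescence after 30 min.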

[16] = qHTS assay to identify small molecule phospholipidosis (PLD) inducers (AID 1259344; active means well fitted curve in the direction sought with a large enough effect; an effect the other way counts as inactive or inconclusive)
Outline: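 Fluorescent phospholipid staining (LipidTOX Red) measured by automated microscopy in fixed HepG2 cells after 24 h treatment; nuclei counterstained with Hoechst 33342; amiodarone as reference inducer.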

[17] = biological target: Estrogen receptor (Homo sapiens) (UniProt P03372); assay: qHTS assay to identify small molecule agonists of the estrogen receptor alpha (ER-alpha) signaling pathway in the presence of an antagonist (AID 1259383; calls by dose curve; further: top concentration of the series differs between compounds; nearly all actives have a fitted effect of over 15% in size)
Outline: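 Using VM7Luc4E2 cells seeded 24hr before treatment, antagonist ICI-182,780 (10.0nM final) was added, followed by compounds at 15 concentrations. Plates incubated 22hr; ONE-Glo luminescence quantified reporter activity.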

[18] = qHTS assay to identify small molecule agonists or antagonists of the thyroid stimulating hormone receptor (TSHR) signaling pathway - wild type cell line counter screen (AID 1259384; calls by dose curve)
Outline: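 Counter screen in untransfected Hek293: compounds (15-point titration, triplicate) plus phosphodiesterase inhibitor Ro20-1724 added after 18 h plating; 30 min RT. Intracellular cAMP via competitive d2/cryptate immunoassay, 1 h incubation.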

[19] = biological target: Androgen receptor (Homo sapiens) (UniProt P10275); assay: qHTS assay to identify small molecule antagonists of the androgen receptor (AR) signaling pathway using the MDA cell line in the presence of 0.5 nM R1881 (AID 1259243); further: nearly all actives have a fitted effect of over 50% in size; further: potency means the concentration at half of the fitted maximal effect
Outline: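 We exposed MDA-kb2 cells to compounds under 0.5 nM R1881 stimulation for 16 hr at 37C and quantified MMTV-driven luciferase by luminescence.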

[20] = biological target: Androgen receptor (Homo sapiens) (UniProt P10275); assay: qHTS assay to identify small molecule agonists of the androgen receptor (AR) signaling pathway in the presence of an antagonist (AID 1259381; calls by dose curve; further: nearly all actives have a fitted effect of over 15% in size)
Outline: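 Using human MDA-kb2 cells with an MMTV promoter–luciferase construct (AR and GR response elements), agonist activity is scored under 3.0uM nilutamide (final) co-treatment; 16hr incubation, 37C, luminescence readout via ONE-Glo.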
On the % scale 0 is the no-effect control and ±100 the full control effect.

Androgen receptor (Homo sapiens), sequence (P10275 whole entry, looked up): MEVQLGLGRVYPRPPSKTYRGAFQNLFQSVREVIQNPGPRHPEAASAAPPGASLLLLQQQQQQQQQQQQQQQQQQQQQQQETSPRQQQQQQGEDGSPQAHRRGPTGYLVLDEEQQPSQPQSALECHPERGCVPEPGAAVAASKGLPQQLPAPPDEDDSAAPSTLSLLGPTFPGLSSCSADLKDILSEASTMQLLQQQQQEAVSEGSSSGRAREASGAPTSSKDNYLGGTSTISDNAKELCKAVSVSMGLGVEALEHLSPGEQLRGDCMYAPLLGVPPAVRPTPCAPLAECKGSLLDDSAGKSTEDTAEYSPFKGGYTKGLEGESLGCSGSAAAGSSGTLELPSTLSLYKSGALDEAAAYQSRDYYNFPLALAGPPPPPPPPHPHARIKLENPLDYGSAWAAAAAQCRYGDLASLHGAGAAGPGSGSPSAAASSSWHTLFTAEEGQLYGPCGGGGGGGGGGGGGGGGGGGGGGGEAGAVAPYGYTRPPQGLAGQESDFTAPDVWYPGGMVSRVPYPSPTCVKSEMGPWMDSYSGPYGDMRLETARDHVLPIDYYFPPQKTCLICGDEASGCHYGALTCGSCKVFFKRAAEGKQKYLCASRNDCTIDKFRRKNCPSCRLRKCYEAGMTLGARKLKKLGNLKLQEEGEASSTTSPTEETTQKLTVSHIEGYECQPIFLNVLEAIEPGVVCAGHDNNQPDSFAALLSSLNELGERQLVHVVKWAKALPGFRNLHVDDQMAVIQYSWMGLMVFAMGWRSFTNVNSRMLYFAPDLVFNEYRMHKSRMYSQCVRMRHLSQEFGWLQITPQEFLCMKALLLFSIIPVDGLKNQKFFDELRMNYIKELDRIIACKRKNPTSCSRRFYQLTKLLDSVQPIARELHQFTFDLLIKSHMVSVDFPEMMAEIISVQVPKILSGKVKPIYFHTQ
Estrogen receptor beta (Homo sapiens), sequence (Q92731 whole entry, looked up): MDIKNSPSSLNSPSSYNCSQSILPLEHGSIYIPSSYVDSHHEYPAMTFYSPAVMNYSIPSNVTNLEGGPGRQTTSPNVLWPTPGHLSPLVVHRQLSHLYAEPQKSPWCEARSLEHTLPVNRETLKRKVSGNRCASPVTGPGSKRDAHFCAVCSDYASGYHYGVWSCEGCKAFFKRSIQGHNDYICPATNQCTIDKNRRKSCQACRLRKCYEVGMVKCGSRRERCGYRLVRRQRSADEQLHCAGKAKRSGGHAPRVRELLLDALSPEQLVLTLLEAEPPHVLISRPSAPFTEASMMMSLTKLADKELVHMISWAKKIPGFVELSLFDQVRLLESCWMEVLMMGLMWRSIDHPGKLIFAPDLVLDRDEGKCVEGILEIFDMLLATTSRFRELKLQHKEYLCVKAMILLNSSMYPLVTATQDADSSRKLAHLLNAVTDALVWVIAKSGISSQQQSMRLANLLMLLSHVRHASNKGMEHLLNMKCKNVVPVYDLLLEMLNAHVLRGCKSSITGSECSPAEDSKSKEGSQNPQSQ
Estrogen receptor (Homo sapiens), sequence (P03372 whole entry, looked up): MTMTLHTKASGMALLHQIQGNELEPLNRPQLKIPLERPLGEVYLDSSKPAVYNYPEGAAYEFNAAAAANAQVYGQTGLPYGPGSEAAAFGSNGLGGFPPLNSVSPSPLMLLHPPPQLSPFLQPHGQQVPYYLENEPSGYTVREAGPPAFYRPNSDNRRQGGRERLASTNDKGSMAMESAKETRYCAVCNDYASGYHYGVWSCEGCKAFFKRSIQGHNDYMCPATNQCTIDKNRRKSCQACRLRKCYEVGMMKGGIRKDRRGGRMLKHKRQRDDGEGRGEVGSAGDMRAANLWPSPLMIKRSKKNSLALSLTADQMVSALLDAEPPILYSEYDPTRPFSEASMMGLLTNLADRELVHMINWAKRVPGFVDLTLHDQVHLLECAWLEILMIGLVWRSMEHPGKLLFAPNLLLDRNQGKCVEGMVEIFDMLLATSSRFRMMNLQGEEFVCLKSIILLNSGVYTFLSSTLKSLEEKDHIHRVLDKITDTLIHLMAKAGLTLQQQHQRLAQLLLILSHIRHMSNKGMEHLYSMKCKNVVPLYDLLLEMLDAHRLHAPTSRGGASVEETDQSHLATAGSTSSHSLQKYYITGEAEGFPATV

CCCCN
inactive: outcome [1] | Potency [2] | outcome [3] | Potency [4] | Potency [5] | outcome [6] | Potency [7] | Potency [8] | outcome [9] | Potency [10] | Potency [11] | outcome [12] | Potency [13] | Potency [14] | outcome [15]

COC(=O)c1ccccc1C(=O)c1ccc(OCCN2CCCCC2)cc1
inactive: outcome [1] | Potency [2] | outcome [3] | Potency [4] | outcome [16] | Potency [5] | outcome [6] | Potency [7] | Potency [8] | outcome [9] | Potency [11] | outcome [12] | Potency [13] | outcome [15] | outcome [17] | outcome [18]

NNc1nnc(NN)c2ccccc12
inactive: outcome [1] | Potency [2] | outcome [3] | Potency [4] | outcome [16] | Potency [5] | outcome [6] | Potency [7] | Potency [8] | outcome [9] | Potency [10] | Potency [11] | outcome [12] | Potency [13] | Potency [14] | outcome [15] | outcome [18]

COP(=O)(OC)OC(c1ccc(Cl)cc1)P(=O)(OC)OC (centres undefined)
inactive: outcome [1] | Potency [2] | outcome [3] | Potency [4] | outcome [16] | Potency [5] | outcome [6] | Potency [7] | Potency [8] | outcome [9] | Potency [13] | Potency [14] | outcome [15] | outcome [17] | outcome [18]

COc1ccc(OC)c(Cl)c1
inactive: outcome [1] | Potency [2] | outcome [3] | Potency [19] | Potency [5] | outcome [6] | Potency [7] | Potency [8] | outcome [9] | Potency [10] | Potency [11] | outcome [12] | Potency [13] | Potency [14] | outcome [15] | outcome [18]

CCN1CCc2nc(N)oc2CC1
inactive: outcome [1] | Potency [2] | outcome [3] | Potency [4] | outcome [16] | Potency [5] | outcome [6] | Potency [7] | Potency [8] | outcome [9] | Potency [10] | Potency [11] | outcome [12] | Potency [13] | Potency [14] | outcome [15] | outcome [17] | outcome [18]

BrCc1cccc(Oc2ccccc2)c1
inactive: outcome [1] | Potency [2] | outcome [3] | Potency [5] | outcome [6] | Potency [7] | Potency [8] | outcome [9] | Potency [10] | outcome [12] | Potency [13] | Potency [14] | Potency [20] | outcome [15] | outcome [18]
active: Potency [19] 54.5 µM

CCOC(=O)c1ccc(OC(=O)CCCCCN=C(N)N)cc1
inactive: outcome [1] | Potency [2] | outcome [3] | Potency [4] | outcome [16] | outcome [6] | Potency [7] | Potency [8] | outcome [9] | Potency [10] | Potency [13] | outcome [15] | outcome [17] | outcome [18]

CN1CCN(CC(=O)N2c3ccccc3C(=O)Nc3cccnc32)CC1
inactive: cytotoxicity increase [1] -13.9% [at 6.97 µM] | activity change, negative = cytotoxicity [2] 5.03% [at 8.39 µM] | viability change, negative = cytotoxic [3] 1.29% [at 8.39 µM] | activity change, negative = inhibition [4] 8.49% [at 8.39 µM] | outcome [16] | activity change, negative = inhibition [5] 0.529% [at 8.39 µM] | activity change, negative = cytotoxicity [6] 3.63% [at 8.39 µM] | viability change, negative = cytotoxic [7] 1.72% [at 8.39 µM] | viability change, negative = cytotoxic [8] 0.196% [at 8.39 µM] | activity change [9] 0.176% [at 8.39 µM] | activity change, negative = inhibition [10] 12.8% [at 8.39 µM] | activation [11] 7.01% [at 8.39 µM] | activity, negative = inhibition [12] 0.518% [at 8.39 µM] | activity change, negative = cytotoxicity [13] -6.25% [at 8.39 µM] | activity change, negative = cytotoxicity [14] 5.53% [at 8.39 µM] | activity change, negative = cytotoxicity [15] 9.64% [at 8.39 µM] | activation [17] 0.843% [at 8.39 µM] | cAMP activity change [18] -2.81% [at 8.39 µM]

CC1(C)S[C@@H]2[C@H](N=CN3CCCCCC3)C(=O)N2[C@H]1C(=O)O
inactive: outcome [1] | Potency [2] | outcome [3] | Potency [4] | outcome [16] | Potency [5] | outcome [6] | Potency [7] | Potency [8] | outcome [9] | Potency [10] | Potency [11] | outcome [12] | Potency [13] | Potency [14] | outcome [15] | outcome [17] | outcome [18]

Cc1c(I)c(=O)n(-c2ccccc2)n1C
inactive: outcome [1] | Potency [2] | outcome [3] | Potency [4] | outcome [16] | Potency [5] | outcome [6] | Potency [7] | Potency [8] | outcome [9] | Potency [10] | outcome [12] | Potency [13] | Potency [14] | outcome [15] | outcome [17] | outcome [18]

O=C1c2ccccc2C(=O)C1c1ccccc1
inactive: outcome [1] | Potency [2] | outcome [3] | Potency [4] | outcome [16] | Potency [5] | outcome [6] | Potency [7] | Potency [8] | outcome [9] | Potency [13] | Potency [14] | outcome [15] | outcome [17] | outcome [18]

NS(=O)(=O)c1ccc(NC(=O)CCC(=O)O)cc1
inactive: outcome [1] | Potency [2] | outcome [3] | Potency [4] | outcome [16] | Potency [5] | outcome [6] | Potency [7] | Potency [8] | outcome [9] | Potency [11] | outcome [12] | Potency [13] | Potency [14] | outcome [15] | outcome [17] | outcome [18]

CCCCCCCCSCC
inactive: outcome [1] | Potency [2] | outcome [3] | Potency [4] | Potency [5] | outcome [6] | Potency [7] | Potency [8] | outcome [9] | Potency [10] | Potency [11] | outcome [12] | Potency [13] | Potency [14] | outcome [15] | outcome [17] | outcome [18]
